# Measurements published in the antibiotic and cytotoxicity screens of Wong et al. (2023).
# Among all 39,000 compounds or so, about 3,300 (8.5%) were called active. The sample holds actives, similar compounds and a random draw of the others, so the mix is not that of the screen.
# Test system: HepG2
# Test: cytotoxicity call (relative viability < 0.9)
# Conditions: 10 µM
row,Structure (SMILES),cytotoxicity call
1,C[C@@H]1CCCCO[C@H](CN(C)C)[C@H](C)CN([C@H](C)CO)C(=O)c2cc(NC(=O)Nc3ccc(C(F)(F)F)cc3)ccc2O1,active
2,C[C@@H]1CN([C@H](C)CO)C(=O)c2cc(NS(=O)(=O)c3cn(C)cn3)ccc2O[C@@H](C)CCCCO[C@@H]1CN(C)C,inactive
3,C[C@@H]1CCCCO[C@H](CN(C)C(=O)Nc2ccc(F)cc2)[C@@H](C)CN([C@H](C)CO)C(=O)c2cc(NC(=O)NC3CCCCC3)ccc2O1,inactive
4,C[C@H](CO)N1C[C@H](C)[C@H](CN(C)C(=O)Nc2ccc(C(F)(F)F)cc2)OCCCC[C@H](C)Oc2ccc(NS(=O)(=O)c3ccc(F)cc3)cc2C1=O,inactive
5,COc1ccc(COC[C@]23NC(=S)N[C@H](c4ccccc4O2)[C@@H]3CO[Si](C)(C)C(C)(C)C)cc1,inactive
6,C[C@@H]1CN([C@H](C)CO)C(=O)c2cccc(NC(=O)Nc3ccc(C(F)(F)F)cc3)c2O[C@@H]1CN(C)CC1CCCCC1,active
7,Cc1ccc(S(=O)(=O)N(C)C[C@H]2OCCCC[C@@H](C)Oc3ccc(NC(=O)NC4CCCCC4)cc3C(=O)N([C@H](C)CO)C[C@H]2C)cc1,active
8,Nc1nccs1,inactive
9,Cl.O=C(c1ccc(OCCN2CCCCC2)cc1)c1c(-c2ccc(O)cc2)sc2cc(O)ccc12,active
10,COC(=O)c1[nH]c(C(=O)OC)c(O)c1O,inactive
11,C[C@@H]1CN([C@H](C)CO)C(=O)c2cc(NC(=O)Nc3ccc(C(F)(F)F)cc3)ccc2O[C@@H](C)CCCCO[C@H]1CN(C)S(=O)(=O)c1ccc(Cl)cc1,inactive
12,C[C@H](CO)N1C[C@H](C)[C@H](CN(C)C(=O)CN(C)C)Oc2cc(C#Cc3ccccc3)ccc2S1(=O)=O,inactive
13,C[C@@H]1CN([C@@H](C)CO)C(=O)Cc2cc(NC(=O)Nc3cccc4ccccc34)ccc2O[C@H]1CN(C)CC1CCCCC1,inactive
14,C[C@H]1CN([C@@H](C)CO)C(=O)c2cc(N(C)C)ccc2O[C@H]1CN(C)S(=O)(=O)c1ccc(Cl)cc1,inactive
15,CC(C)COCC(CN(Cc1ccccc1)c1ccccc1)N1CCCC1.Cl (configuration not stated),active
16,C[C@H]1CN([C@@H](C)CO)S(=O)(=O)c2ccc(C#Cc3ccc(F)cc3)cc2O[C@H]1CN(C)C(=O)CN(C)C,inactive
17,Cc1ccc(S(=O)(=O)N(C)C[C@@H]2OCCCC[C@@H](C)Oc3ccc(NC(=O)NC4CCCCC4)cc3C(=O)N([C@H](C)CO)C[C@@H]2C)cc1,inactive
18,C[C@H]1CN([C@@H](C)CO)C(=O)c2cccc(NC(=O)CCCCCC(=O)Nc3ccccc3N)c2O[C@@H]1CN(C)Cc1ccc(-c2ccccc2)cc1,inactive
19,C[C@H](NC(=O)C[C@@H]1C[C@H]2c3cc(NC(=O)Nc4ccc(C(F)(F)F)cc4)ccc3O[C@H]2[C@@H](CO)O1)c1ccccc1,inactive
20,C[C@@H]1CN([C@@H](C)CO)C(=O)c2cccc(NC(=O)c3nc4ccccc4s3)c2O[C@@H]1CN(C)C(=O)Nc1ccc(F)cc1,active
21,COCC(=O)Nc1ccc2c(c1)C(=O)N(C)C[C@H](OC)[C@H](C)CN(Cc1ccccc1OC)[C@H](C)CO2,inactive
22,C[C@@H]1CN([C@H](C)CO)C(=O)c2cc(NS(=O)(=O)c3ccc(Cl)cc3)ccc2O[C@@H](C)CCCCO[C@@H]1CN(C)C(=O)CCC(F)(F)F,inactive
23,Cc1noc(C)c1NC(=O)N[C@@H]1C=C[C@@H](CC(=O)NCCCN(C)C)O[C@H]1CO,inactive

row,Structure (SMILES),cytotoxicity call
1,COc1ccc([C@@H]2CC=CC[C@@H](C)Oc3ccccc3C(=O)N(C)[C@H](Cc3ccccc3)C(=O)N2)c(OC)c1,inactive
2,CC(C)NC(=O)Nc1ccc2c(c1)C(=O)N([C@@H](C)CO)C[C@H](C)[C@@H](CN(C)Cc1ccc(-c3ccccc3)cc1)O2,inactive
3,COc1cccc(CN(C)C[C@@H]2OCc3ccccc3-c3c(n(C)c4ccccc34)C(=O)N([C@@H](C)CO)C[C@H]2C)c1,inactive
4,C[C@H](CO)N1C[C@H](C)[C@@H](CN(C)Cc2ccc3c(c2)OCO3)OCCCC[C@H](C)Oc2ccc(NC(=O)c3ccccc3)cc2C1=O,inactive
5,C[C@@H]1CCCCO[C@@H](CN(C)CC2CC2)[C@H](C)CN([C@@H](C)CO)C(=O)c2cc(NC(=O)Nc3ccc(C(F)(F)F)cc3)ccc2O1,inactive
6,COc1ccc(CN(C)C[C@@H]2OCCCC[C@H](C)Oc3ccc(NC(=O)NC(C)C)cc3C(=O)N([C@H](C)CO)C[C@@H]2C)cc1,inactive
7,C[C@@H]1CN([C@H](C)CO)C(=O)Cc2cc(NS(=O)(=O)c3ccccc3)ccc2O[C@H]1CN(C)Cc1ccc(C(=O)O)cc1,inactive
8,COc1ccc2c3c([nH]c2c1)[C@@H](CO)N(C[C@]13CCN(CC1)Cc1cc(on1)-c1ccccc1)C(=O)Nc1ccc(cc1)F,inactive
9,Cc1ccc(S(=O)(=O)Nc2ccc3c(c2)C(=O)N([C@@H](C)CO)C[C@@H](C)[C@@H](CN(C)Cc2ccc(C(F)(F)F)cc2)OCCCC[C@@H](C)O3)cc1,active
10,Cc1noc(C)c1NC(=O)Nc1ccc2c(c1)CC(=O)N([C@@H](C)CO)C[C@H](C)[C@H](CN(C)Cc1ccc(-c3ccccc3)cc1)O2,inactive
11,COc1ccc(NC(=O)Nc2cccc3c2O[C@H](CN(C)Cc2ccc(Oc4ccccc4)cc2)[C@H](C)CN([C@H](C)CO)C3=O)cc1,inactive
12,Cc1noc(C)c1NC(=O)Nc1ccc2c(c1)C(=O)N([C@H](C)CO)C[C@H](C)[C@H](CN(C)Cc1ccc3c(c1)OCO3)OCCCC[C@@H](C)O2,inactive
13,C[C@H]1CCCCO[C@H](CN(C)S(=O)(=O)c2ccc(F)cc2)[C@@H](C)CN([C@@H](C)CO)C(=O)c2cc(NC(=O)Nc3ccc(F)cc3)ccc2O1,inactive
14,C[C@H](CO)N1C[C@H](C)[C@H](CN(C)Cc2ccc(Oc3ccccc3)cc2)Oc2ccc(NC(=O)Nc3cccc4ccccc34)cc2CC1=O,inactive
15,Cc1ccc(S(=O)(=O)N(C)C[C@H]2Oc3c(NC(=O)C4CCOCC4)cccc3C(=O)N([C@H](C)CO)C[C@H]2C)cc1,inactive
16,COc1ccc([Si](C)(C)[C@@H]2[C@@H](CC(=O)N(CCO)Cc3ccccc3)O[C@]3(C(=O)N(Cc4cccc(N5CCCCC5=O)c4)c4ccccc43)[C@H]2C)cc1,inactive
17,CCn1c(=S)[nH]c2ccccc21,inactive
18,COc1c(-c2coc3cc4c(cc3c2=O)CC(O)C(C)(C)O4)ccc2c1C=CC(C)(C)O2 (configuration not stated),active
19,C[C@@H]1CN([C@@H](C)CO)C(=O)c2cc(NC(=O)Nc3ccccc3)ccc2O[C@@H](C)CCCCO[C@H]1CN(C)Cc1ccc2c(c1)OCO2,inactive
20,COc1ccc([Si](C)(C)[C@H]2[C@H](CCn3cc([C@H](O)c4ccccc4)nn3)O[C@@]3(C(=O)N(Cc4cccc(N5C(=O)c6cccc7cccc5c67)c4)c4ccccc43)[C@@H]2C)cc1,inactive
21,C[C@H]1CN([C@@H](C)CO)C(=O)c2cc(NC(=O)Nc3ccc(C(F)(F)F)cc3)ccc2O[C@@H]1CN(C)C(=O)Nc1ccc(F)cc1,inactive
22,COc1ccc(-n2cc(C(=O)NO)nn2)cc1,active
23,CC(=O)Nc1nnc(S(N)(=O)=O)s1,inactive

row,Structure (SMILES),cytotoxicity call
1,C[C@@H]1CN([C@@H](C)CO)C(=O)c2cc(NC(=O)Nc3ccc(C(F)(F)F)cc3)ccc2O[C@@H]1CN(C)Cc1ccc(C(F)(F)F)cc1,active
2,Cc1cc(C)c(N(Cc2ccccc2)S(=O)(=O)c2ccc(OCCNC(=O)c3cc4ccccc4o3)cc2)c(C(=O)NO)c1,active
3,C[C@@H]1CN([C@@H](C)CO)C(=O)Cc2cc(NC(=O)C3CC3)ccc2O[C@@H]1CN(C)S(=O)(=O)c1cccs1,inactive
4,C[C@@H]1CCCCO[C@@H](CN(C)Cc2ccccc2)[C@@H](C)CN([C@@H](C)CO)C(=O)c2cc(NS(=O)(=O)c3ccccc3)ccc2O1,active
5,CC(C)NC(=O)N(C)C[C@H]1Oc2c(NS(=O)(=O)c3cn(C)cn3)cccc2C(=O)N([C@@H](C)CO)C[C@@H]1C,inactive
6,C[C@](N)(Cc1ccc(O)c(O)c1)C(=O)O,active
7,CC(C)NC(=O)Nc1ccc2c(c1)C(=O)N([C@@H](C)CO)C[C@@H](C)[C@@H](CN(C)Cc1ccc(C(F)(F)F)cc1)OCCCC[C@H](C)O2,inactive
8,COc1ccc(S(=O)(=O)N(C)C[C@H]2OCCCC[C@@H](C)Oc3ccc(NC(=O)C4CCCCC4)cc3C(=O)N([C@@H](C)CO)C[C@H]2C)cc1,inactive
9,C[C@H]1CN([C@@H](C)CO)S(=O)(=O)c2ccc(C#Cc3ccncc3)cc2O[C@H]1CN(C)C(=O)C1CCC1,inactive
10,CCS(=O)(=O)N1CCC(C(=O)N(C)C)CC1,inactive
11,C[C@@H]1CCCCO[C@@H](CN(C)C(=O)C2CCCCC2)[C@H](C)CN([C@H](C)CO)C(=O)c2cc(NS(=O)(=O)c3cccs3)ccc2O1,inactive
12,Cc1ccc(S(=O)(=O)Nc2ccc3c(c2)C(=O)N([C@H](C)CO)C[C@@H](C)[C@@H](CN(C)Cc2ccc(C(F)(F)F)cc2)O3)cc1,active
13,CC(C)C[C@@H](NC(=O)[C@@H](C)N)C(=O)O,inactive
14,Cc1cc(C)c2c(c1)[C@@H](N(Cc1cc(C(F)(F)F)cc(C(F)(F)F)c1)c1nnn(C)n1)CCCN2C[C@H]1CC[C@H](C(=O)O)CC1,active
15,C[C@@H]1CN([C@@H](C)CO)C(=O)c2cccc(NC(=O)c3ccncc3)c2O[C@@H]1CN(C)Cc1ccc2c(c1)OCO2,inactive
16,C[C@H]1CCCCO[C@H](CN(C)C(=O)Nc2ccc(F)cc2)[C@@H](C)CN([C@@H](C)CO)C(=O)c2cc(NC(=O)C3CCCCC3)ccc2O1,inactive
17,C[C@@H]1CN([C@H](C)CO)C(=O)c2cccc(NS(=O)(=O)c3ccc(Cl)cc3)c2O[C@H]1CN(C)Cc1ccc(-c2ccccc2)cc1,inactive
18,NC[C@@H](O)C1CCCCC1,inactive
19,COc1ccc(Sc2ccc(N(C(=O)c3ccccc3Cl)C(=O)c3ccccc3Cl)cc2C#N)cc1,active
20,C[C@@H]1CCCCO[C@H](CN(C)Cc2ccccc2)[C@@H](C)CN([C@@H](C)CO)C(=O)c2cc(NC(=O)c3ccccc3)ccc2O1,inactive
21,C[C@@H]1CN([C@@H](C)CO)C(=O)c2cc(NC(=O)Cc3ccccc3)ccc2O[C@@H](C)CCCCO[C@H]1CN(C)CC1CCCCC1,active
22,Cc1ncc(NC(=O)c2cccc(C(F)(F)F)c2)cc1-c1cnc(OC2CCOCC2)c(N2CCOCC2)c1,inactive
